# From PubChem BioAssay
# Shown are actives, neighbours in structure and some others; about 6.5% of the full set was active somewhere.
# VACV Venus inh: inhibitors of vaccinia virus (Venus reporter) | Vaccinia virus Venus reporter expression, fluorescence | Potency, µM (series often up to 36.5 µM), inactives show at the highest dose activity change, negative = inhibition, actives largely listed as inhibitors | actives 0.46% (n = 330,000); calls by dose curve; tested in A549 cells; note: potency is the fitted concentration of half-maximal effect; nearly all actives have a fitted effect of over 30% in size
# HCMV inh: blocks human cytomegalovirus replication. activity change, negative = inhibition, % at 57.5 µM. HFF cells, HCMV-luciferase reporter, 72 h; stronger effect = lower value. actives 4.5% (n = 410,000). AID 1259415; in the data active = activity change below about -60%; inconclusive = no clear call, values can overlap the other calls; inactive = above about -39%
#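 Steps: HFFs plated, 16 h 37C; compounds added; HCMV-luciferase added to MOI 1 PFU/cell; 72 h 37C; OneGlo reagent, 5 min room temperature; luminescence read, normalized to controls.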
# FMDV inh: foot and mouth disease virus antiviral activity | FMDV antiviral cell-based qHTS | Potency, µM (highest dose often 57.9 µM), for the others: top-dose activity change, negative = inhibition, hits mostly inhibitors | actives 1.2% (n = 410,000); calls by dose curve; tested in HEK293T cells; note: read-out not given here; potency is the fitted concentration of half-maximal effect; nearly all actives have a fitted effect of over 45% in size
# Lassa entry inh: Lassa virus entry inhibition | actives 1.2% (n = 300,000) | Lassa virus pseudotype entry inhibition, cell reporter | Potency, µM (titrated, usually from 37.9 µM), for inactives: at the top dose activity change, negative = inhibition, hits mostly inhibitors; calls by dose curve; tested in HEK293 cells; note: potency is the fitted concentration of half-maximal effect; nearly all actives have a fitted effect of over 50% in size
# MARV entry inh: inhibitors of Marburg virus binding or cell entry. Potency, µM (doses to about 37.8 µM), inactives show top-dose activity change, negative = inhibition, most hits filed as inhibitors. actives 1.8% (n = 300,000). Marburg virus pseudotyped entry inhibition, cell reporter; calls by dose curve; tested in HEK293 cells; note: potency is the fitted concentration of half-maximal effect
# VACV mCherry inh: vaccinia inhibition (mCherry reporter). Potency, µM (highest dose often 36.5 µM), for the others: at the highest dose activity change, negative = inhibition, most hits filed as inhibitors. Vaccinia virus mCherry reporter infection, fluorescence. actives 0.63% (n = 310,000); calls by dose curve; tested in A549 cells; note: potency is the fitted concentration of half-maximal effect; nearly all actives have a fitted effect of over 35% in size
# Starred values were filed as active, the others as inactive; i = inactive; ? = inconclusive; / = no result shown; + = active, no number; ! = a repeat was not active; [ ] = another dose, or the depositor's remark. % is set by controls: 0 for no effect and ±100 for the full control effect.
SMILES,VACV Venus inh,HCMV inh,FMDV inh,Lassa entry inh,MARV entry inh,VACV mCherry inh
COc1ccc(S(=O)(=O)N2CCC[C@H]2C(=O)N2CCC[C@H]2C(=O)N[C@@H](C)c2ccccc2)cc1C,0%,-101*,-8%,/,/,-2%
O=C(Nc1ccc(F)cc1)N(Cc1ccco1)Cc1cc2cc3c(cc2[nH]c1=O)OCO3,?,?,?,-5%,18µM*,/
Cc1nn2c(NCc3ccccn3)cc(C(C)(C)C)nc2c1-c1ccccc1,/,-97*,?,/,/,/
NC(=S)N=Nc1c(O)[nH]c2ccc(F)cc12,3.5µM*,-21,-4%,-4%,2%,5µM*
O=C(CN1C(=O)NC(c2ccccc2)(c2ccccc2)C1=O)N1CCOCC1,/,73,3%,/,/,/
COc1ccc(-n2nc3c(N4CCCC(C(=O)NCCc5ccccc5C)C4)nnc(C)c3c2C)cc1 (centres undefined),-8%,-87*,-7%,-17%[46.1 µM],/,-27%
COC(=O)C1CCN(Cc2ccc3c(c2)CN(C(=O)C2Cc4ccccc4O2)CCO3)CC1 (centres undefined),10%,/,-12%,/,/,-4%
CCOc1ccccc1C(=O)N/N=C/c1coc2ccc(Cl)cc2c1=O,-16%,-74*,-3%,?,?,i
Clc1ccc(OCCCCCN2CCCC2)c(Br)c1,-1%,?,0%,?,?,-13%
CN(Cc1cnc2nc(N)nc(N)c2n1)c1ccc(C(=O)NC(CCC(=O)O)C(=O)O)cc1 (centres undefined),?,-97*,-24%,?,?,11µM*
CCn1ncc(Br)c1C(=O)Nc1cccc(F)c1,-18%,24,-27%,-4%[46.1 µM],2%[46.1 µM],-12%
CN(C)C(=O)c1ccc(/C=C/c2ccnc3ccccc23)cc1,1%,/,/,/,/,-22%
O=C(CCl)N1c2ccccc2OCC1c1ccccc1 (centres undefined),-7%,-62*,18µM*,0%,19%,i
CC(C)(C)c1ccc(C(=O)N2CCC2(C)C(=O)Nc2cccc(C#N)c2)cc1 (centres undefined),-13%,?,?,/,/,14%
c1ccc2c(N3CCCC3)nc(-c3ccncc3)nc2c1,?,-33,14µM*,-5%,?,/
O=C(Cc1ccc([N+](=O)[O-])cc1)N/N=C/c1ccc([N+](=O)[O-])o1,11µM*,-18,-13%,/,/,10µM*
COc1cccc(N2CCN(c3ncnc4c3[nH]c3ccccc34)CC2C)c1 (centres undefined),/,-102*,/,/,/,/
COc1ccc(N(CC(=O)N2CCN(c3cccc(Cl)c3)CC2)S(=O)(=O)c2c(C)noc2C)cc1,-14%,-67*!,-24%,?,-8%[46.1 µM],-21%
CC(=O)c1sc(N/N=C\c2c(O)ccc3ccccc23)nc1C,25%,-75*,-6%,?,?,?
Cc1nc(C2CCC3C4CCC5=CC(=O)CC[C@]5(C)C4CC[C@]23C)cs1 (some centres undefined),/,-91*,/,/,/,/
C=C1C(=O)OC2CC1C(O)CC(C)=CCCC(C)=CC(O)CC2C (centres undefined),11µM*,-34,7.9µM*,?,4µM*,?
NC(=O)c1ccc(-c2nc(-c3ccc4c(c3)OCO4)c(-c3ccccn3)[nH]2)cc1,/,/,-4%,6.3µM*,/,/
CC(NC(=O)C(=O)N1CCCCC1)C(c1cccs1)N1CCN(c2ccccc2)CC1 (centres undefined),-17%,+,-3%,4%[46.1 µM],9%[46.1 µM],-2%
COc1cccc(CN2CCC3(CCC(CNC(=O)c4cc(C)nn4C)O3)CC2)c1OC (centres undefined),1%,/,-7%,/,/,-4%
CC(C)CCn1c(Sc2nc3ccccc3s2)nc2c1c(=O)[nH]c(=O)n2C,/,-26,32µM*,?,?,/
SMILES,VACV Venus inh,HCMV inh,FMDV inh,Lassa entry inh,MARV entry inh,VACV mCherry inh
O=C(CN1C(=O)COc2ccc(S(=O)(=O)N3CCCC3)cc21)Nc1cccc(F)c1,/,-5,0%,/,/,/
NC1=NC[C@H](Cc2ccc(O)cc2)N1CCc1cc(C(F)(F)F)cc(C(F)(F)F)c1,-1%,-26,-14%,/,/,-11%
CCC1CN(Cc2c(C)nc3sccn23)Cc2cc(OC)ccc2O1 (centres undefined),-4%,/,-10%,/,/,-19%
COc1ccccc1N1CCN(Cc2cc(Br)c(O)c3ncccc23)CC1,?,-95*,-25%,/,5%,?
Cc1ccc(C(=O)c2c3ccc([N+](=O)[O-])cc3[n+]([O-])n2CCCN)cc1,14µM*,-2,7%,/,/,?
NC(Cc1ccc(Cl)cc1)c1csc(NC(=O)Nc2ccccc2)n1 (centres undefined),?,14,-27%,/,/,?
COC(=O)N[C@H](C(C(=O)OC)=C(C)NCc1ccccc1)c1ccc(Cl)cc1,/,/,/,/,-17%[14.2 µM],/
CC(C)(C)NC(=O)C(c1ccc(O)cc1)N(C(=O)CCC(=O)Nc1nccs1)c1ccc(F)cc1 (centres undefined),-9%,-13,-7%,?,2.2µM*,-1%
Cc1nn(C(C)C(=O)NCCCc2ccccc2)c(=O)c2nn(-c3ccccc3)c(C)c12 (centres undefined),-19%,?,?,?,-11%[46.1 µM],-12%
COc1ccc(N2C3=C(C(=O)CC(C)(C)C3)C(c3ccccc3OC)C3=C2CC(C)(C)CC3=O)cc1,-20%,-65*,-4%,-2%[46.1 µM],?,-19%
O=[N+]([O-])c1cccc(N=Nc2ccc(O)cc2O)c1,?,-80*,-9%,?,2.8µM*,?
COCCNc1nc(NCc2ccc(NC(C)=O)cc2)c2sc(-c3ccccc3)cc2n1,11µM*,-98*,-7%,/,/,?
O=C(Cc1ccc(F)cc1)NC1CC(=O)N(c2ccccc2)C1 (centres undefined),-11%[7.34 µM],47,-5%,2%[46.1 µM],/,-5%[7.34 µM]
O=c1oc2ccccc2n1CSc1nc2ccccc2s1,-11%,117,5%,6%,?,-3%
COc1cccc(/C=N/Nc2nc3ccccc3[nH]2)c1O,/,-99*,19%,/,/,/
c1cncc(Nc2nc(-c3ccncc3)cs2)c1,/,12,7%,5%,?,/
COc1ccc(CN2CCOc3ccc(CN4CCN(CCO)CC4)cc3C2)c2ccccc12,-12%,/,-7%,/,/,-20%
CC1CN(S(=O)(=O)c2ccc(C(=O)Nc3nnc(-c4ccc5c(c4)CCCC5)o3)cc2)CC(C)O1 (centres undefined),?,-13,-28%,/,0%,8.9µM*
S=C(c1ccc(Cl)cc1)N1CCN(Cc2ccccc2)CC1,4%,?,0%,-19%[46.1 µM],-1%[46.1 µM],?
COc1ccc(NS(=O)(=O)c2ccc(-n3nnc4ccccc43)c([N+](=O)[O-])c2)cc1,-11%,-63*,7%,-16%,2%,-3%
COc1cccc(/C=N/Nc2nccnc2Cl)c1O,?,-96*,13µM*,2.1µM*,1.6µM*,1.3µM*
CC(=O)c1ccccc1OCCCCN1CCCCC1,/,14,-1%,/,/,/
Cc1ccc(-c2cc3cccc[n+]3cc2-c2ccc(C)cc2)cc1,-21%,-98*,40µM*,6.5µM*,3.2µM*,-7%
